Results published in PubChem BioAssay (NCATS).
Inconclusive results are not listed. Calls follow the shape of the dose curve; as a rule, active = well fitted curve in either direction with a large enough effect (not every such curve was filed as active); inconclusive = small, poorly fitted or top-dose-only effect, or another doubt; inactive = flat fitted curve, though single readings scatter.

Assay: AP1 Signaling Pathway (AID 357);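 also: ME-180 reporter cells stimulated with EGF at its EC50 level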
Settings: ME-180 (cervical carcinoma) AP-1-bla reporter, EGF-induced, beta-lactamase ratio, 5 h; at 17.2 µM (top of the series) unless noted
Summary of the method: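 Beta-lactamase reporter under AP-1 response element, ME-180 background. Stimulus: EC50 EGF. Compound exposure 5 h, 37 °C. Detection: CCF4, 2.5 h RT, 460/530 nm. Values: AC50 from titration.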
% is scaled to controls: 0 for no effect and ±100 for the full control effect.

Activity change, negative = inhibition, inactive:
CCC1=Nc2ccccc2NC2=C1C(=O)CCC2 16.1%, CC(C)c1nc2n[nH]c(N)c2c2c1CCCC2 -8.5%, Cc1noc(NS(=O)(=O)c2ccc(NC(=O)COc3ccccc3)cc2)c1C 2.17%, c1cc2c(cc1C1=Nn3c(nnc3C3CCCCC3)SC1)OCO2 -22.3%, C[C@@H]1C[C@H](Nc2ccccc2)c2ccccc2N1C(=O)c1cccnc1 5.62%, Cc1cc(=O)oc(C)c1C(=O)N1CCN(C)CC1 5.91%, CC(C)c1cc(NCCCN2CCOCC2)n2c(nc3ccccc32)c1C#N -14.3%, Cc1cc(-c2ccc(F)cc2)nc2cc(C(N)=O)nn12 -15.1%, Cc1cc(C)n(-c2nnc(C)n2/N=C/c2ccco2)n1 4.26%, CC(=O)c1c(N)nc2n(c1=O)CCCCC2 -12.6%, FC(F)(F)c1cccc(N2CCc3cn[nH]c32)c1 -1.96%, O=C(NCCO)C1(c2ccccc2)CCCC1 15.9%, COc1ccccc1C(CC(=O)Nc1nccs1)c1ccco1 (stereo not drawn) -11.9%, c1ccc(Cc2nn[nH]n2)cc1 7.13%, CC(=O)c1ccc(C#CC(C)(C)O)s1 6.06%, COC(=O)C1=C(N)Oc2cc(C)oc(=O)c2C1c1ccncc1 (stereo not drawn) -9.84%, N#Cc1nc(-c2cccs2)oc1NCCN1CCOCC1 -3.9%, COc1cccc2c(=O)c(SC(F)(F)C(F)C(F)(F)F)c(C)[nH]c12 (stereo not drawn) -13.4%
